Drawing on PubChem BioAssay (NCI), this text covers growth for nine compounds.

Some test systems named below: SR leukemia; RPMI-8226 leukemia; OVCAR-8 ovarian; OVCAR-5 ovarian; OVCAR-4 ovarian; SK-OV-3 ovarian; IGROV1 ovarian; OVCAR-3 ovarian; NCI/ADR-RES ovarian; T-47D breast; BT-549 breast; MDA-MB-435 melanoma; MCF7 breast; HCT-116 colon; HCC-2998 colon; KM12 colon; SW-620 colon.
What all share (experiment): NCI-60 one-dose screen, 48 h (100 = growth as untreated, 0 = no growth, -100 = all killed)
Holding throughout (details): 10 µM unless noted

About 83,000 compounds went through this panel and 20% of them were active in at least one assay; those are over-represented in the sample as a whole.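 Interpretation: 100, growth as untreated; towards 0, rising growth inhibition; 0, no net growth; 0 to -100, cell death. Compounds scoring below 10 were considered active.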 Unmarked numbers belong to inactive results. Activity calls are given as the source filed them.

Take `CCCCCCCCCc1cc[n+](CC(=O)c2ccc([N+](=O)[O-])cc2)cc1`: the growth in the experiment on SR leukemia was -14.3% (active); in the experiment with RPMI-8226 leukemia, -25.8% (active); in the experiment on OVCAR-8 ovarian, 11.7%; in the experiment on OVCAR-5 ovarian, 18.9%; with OVCAR-4 ovarian, 19.8%; in the experiment on SK-OV-3 ovarian, 50%. The growth in the experiment on IGROV1 ovarian was 26.6%; in the experiment with OVCAR-3 ovarian, 3.13% (active); with NCI/ADR-RES ovarian, 66.3%; in the experiment with T-47D breast, 22.2%; in the experiment with BT-549 breast, 15.2%; in the experiment on MDA-MB-435 melanoma, -20.8% (active). The growth in the experiment on MCF7 breast is -41.3% (active); with HCT-116 colon, -34.5% (active); in the experiment on HCC-2998 colon, -76.3% (active); with KM12 colon, -31.5% (active).

As for `COc1ccc(OC)c(Cn2cc3c(c2-c2ccccc2)CCc2cnoc2-3)c1`, the growth with SR leukemia is 22%; in the experiment on RPMI-8226 leukemia, 61.1%; with OVCAR-8 ovarian it was 79%; with OVCAR-5 ovarian, 90.8%; with OVCAR-4 ovarian, 77.6%; in the experiment with SK-OV-3 ovarian it was 48.2%. For the same compound, the growth in the experiment with IGROV1 ovarian was 44.7%; with OVCAR-3 ovarian, 17.9%; in the experiment with NCI/ADR-RES ovarian, 20.5%; in the experiment with BT-549 breast, 65.3%; with MDA-MB-435 melanoma it was -17.6% (active); with SW-620 colon, 37.4%. The growth is 44.4% in the experiment on MCF7 breast, 43.2% in the experiment with HCT-116 colon, 85.5% in the experiment with HCC-2998 colon and 33.3% with KM12 colon.

With `COc1ccc(CN2C(=O)/C(=C\C(=O)c3ccc(OCCN4CCCCC4)cc3)c3ccccc32)cc1`, the growth in the experiment on SR leukemia was -22.2% (active); in the experiment on RPMI-8226 leukemia, -11.6% (active); in the experiment with OVCAR-8 ovarian it was 80.8%; with OVCAR-5 ovarian it was 76.3%; with OVCAR-4 ovarian, 45.4%; in the experiment on SK-OV-3 ovarian, 107%. The growth in the experiment on IGROV1 ovarian was 68.7%; with OVCAR-3 ovarian it was 44.3%; in the experiment with NCI/ADR-RES ovarian, 83.3%; in the experiment on T-47D breast, 15.5%; in the experiment on BT-549 breast, 81.5%; in the experiment on MDA-MB-435 melanoma it was 95%. Further, the growth in the experiment with SW-620 colon was -39.9% (active); in the experiment on MCF7 breast it was 20.3%; in the experiment with HCT-116 colon, 4.2% (active); with HCC-2998 colon it was 94.9%; in the experiment with KM12 colon, 89%.

Take `COc1ccc(Oc2[nH]n(C3=Nc4ccccc4Sc4ccccc43)c(=O)c2C#N)cc1`: the growth in the experiment on SR leukemia is 130%; in the experiment with RPMI-8226 leukemia it was 91.2%; in the experiment on OVCAR-8 ovarian, 96.2%; in the experiment with OVCAR-5 ovarian, 116%; with OVCAR-4 ovarian, 112%; in the experiment on SK-OV-3 ovarian it was 95.5%. In addition, the growth is 91.6% with IGROV1 ovarian; 91.8% in the experiment on OVCAR-3 ovarian; 87% with NCI/ADR-RES ovarian; 92.8% in the experiment with T-47D breast; 101% in the experiment with MDA-MB-435 melanoma; 101% with MCF7 breast. Besides, the values for the growth in the experiment on HCT-116 colon, in the experiment on HCC-2998 colon and in the experiment on KM12 colon were 93.5%, 103% and 104%, respectively.

Consider `CCCCS(=O)(=O)c1cc(Nc2ccc(O)c3c2C(=O)c2ccccc2C3=O)ccc1C`, for which the growth was 58.6% in the experiment on SR leukemia; 80.9% in the experiment on RPMI-8226 leukemia; 86.6% with OVCAR-8 ovarian; 78.5% with OVCAR-5 ovarian; 78.9% in the experiment on OVCAR-4 ovarian; 87.8% with SK-OV-3 ovarian. Also, the growth was 81.8% in the experiment with IGROV1 ovarian; 46.4% in the experiment with OVCAR-3 ovarian; 82.2% with NCI/ADR-RES ovarian; 91.6% in the experiment on BT-549 breast; -85.7% (active) with MDA-MB-435 melanoma; 103% with SW-620 colon. Also, the growth in the experiment with MCF7 breast was 33.8%; in the experiment with HCT-116 colon it was 78.7%; in the experiment with HCC-2998 colon, 67%; in the experiment with KM12 colon, 73.4%.

Turning to `COc1ccc(C2C3(C#N)C(N)=NC(=C(C#N)C#N)C23C#N)cc1OC` (stereo not drawn), the growth is 83.6% with SR leukemia; 117% with RPMI-8226 leukemia; 106% with OVCAR-8 ovarian; 93.3% in the experiment on OVCAR-5 ovarian; 110% in the experiment with OVCAR-4 ovarian; 109% with SK-OV-3 ovarian. Further, the growth in the experiment on IGROV1 ovarian is 113%; in the experiment with OVCAR-3 ovarian, 109%; in the experiment on NCI/ADR-RES ovarian, 114%; in the experiment on T-47D breast it was 110%; with BT-549 breast, 93.3%; with MDA-MB-435 melanoma it was 107%. The growth in the experiment on SW-620 colon is 106%; in the experiment on MCF7 breast, 108%; in the experiment with HCT-116 colon it was 112%; in the experiment on HCC-2998 colon, 122%; in the experiment on KM12 colon, 118%.

For `Oc1ccc2ccccc2c1/C=N\Nc1ccccn1`, the growth in the experiment on SR leukemia was 8.32% (active); in the experiment on RPMI-8226 leukemia it was 25.2%; in the experiment on OVCAR-8 ovarian it was 14.5%; in the experiment with OVCAR-5 ovarian it was 65.3%; in the experiment on OVCAR-4 ovarian, 8.67% (active); in the experiment on SK-OV-3 ovarian, 19.8%. The growth in the experiment on IGROV1 ovarian is -4.78% (active); in the experiment with OVCAR-3 ovarian, 5.04% (active); in the experiment with NCI/ADR-RES ovarian, 0.917% (active); in the experiment on T-47D breast it was 7.06% (active); in the experiment with BT-549 breast it was 22.2%; in the experiment on MDA-MB-435 melanoma, 25.1%. The growth with MCF7 breast was 2.43% (active); with HCT-116 colon, 1.72% (active); with HCC-2998 colon it was 21%; in the experiment on KM12 colon it was 29.7%.

Turning to `COC(=O)c1ccc(C(=Nc2ccc(N(C)C(=O)CN3CCN(C)CC3)cc2)c2c(O)[nH]c3ccc(C(=O)OC)cc23)cc1`, the growth with SR leukemia is 2.08% (active); in the experiment on RPMI-8226 leukemia, 15.1%; in the experiment on OVCAR-8 ovarian, 30.7%; in the experiment on OVCAR-5 ovarian, 69.7%; in the experiment with OVCAR-4 ovarian, 38.3%; in the experiment on SK-OV-3 ovarian it was 0.753% (active). Also, the growth is 5.1% (active) in the experiment with IGROV1 ovarian; 28.3% in the experiment with OVCAR-3 ovarian; 107% in the experiment on NCI/ADR-RES ovarian; 45.8% in the experiment with BT-549 breast; 43.6% in the experiment with MDA-MB-435 melanoma; 18.9% in the experiment on SW-620 colon. Besides, the growth was 10.9% in the experiment on HCT-116 colon and 15.3% in the experiment with KM12 colon.

As for `COC(=O)c1cc(Nc2ccc(O)c3c2C(=O)c2c([N+](=O)[O-])ccc(O)c2C3=O)cc(C(=O)OC)c1`, the growth was 2.02% (active) with SR leukemia; 17.9% in the experiment with RPMI-8226 leukemia; 65.1% with OVCAR-8 ovarian; 50.4% with OVCAR-5 ovarian; 80.5% in the experiment with OVCAR-4 ovarian; 82.3% in the experiment with SK-OV-3 ovarian. The growth is 85.9% in the experiment with IGROV1 ovarian; 54.7% in the experiment on OVCAR-3 ovarian; 71.2% in the experiment with NCI/ADR-RES ovarian; 68.9% with T-47D breast; -84.4% (active) with MDA-MB-435 melanoma; 13.1% in the experiment with SW-620 colon. Further, the growth in the experiment with MCF7 breast is 33.3%; in the experiment on HCT-116 colon, 36.1%; in the experiment on HCC-2998 colon it was 36.3%; with KM12 colon it was 88.7%.
